Measured values reported in paper PMC5540273 (PLoS ONE, 2017).

Key:
Details in all cases: concentration: 1 μM, replicates: in singlicate; n = 1
PKMYT1 = test system: PKMYT1
PKN1 = test system: PKN1
PKN2 = test system: PKN2
PLK1 = test system: PLK1
PLK2 = test system: PLK2
PLK3 = test system: PLK3
PLK4 = test system: PLK4
PRKCD = test system: PRKCD
PRKCE = test system: PRKCE
PRKCH = test system: PRKCH
PRKCI = test system: PRKCI
PRKCQ = test system: PRKCQ
PRKD1 = test system: PRKD1
PRKD2 = test system: PRKD2
PRKD3 = test system: PRKD3
PRKG1 = test system: PRKG1
PRKG2 = test system: PRKG2
PRKR = test system: T1, PRKR
T1 construct: gene EIF2AK2

PRKX = test system: PRKX
PRP4 = test system: PRP4
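Also: KINOMEscan kinase panel screen.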

Compound | %Inh (PKMYT1) [%] | %Inh (PKN1) [%] | %Inh (PKN2) [%] | %Inh (PLK1) [%] | %Inh (PLK2) [%] | %Inh (PLK3) [%] | %Inh (PLK4) [%] | %Inh (PRKCD) [%] | %Inh (PRKCE) [%] | %Inh (PRKCH) [%] | %Inh (PRKCI) [%] | %Inh (PRKCQ) [%] | %Inh (PRKD1) [%] | %Inh (PRKD2) [%] | %Inh (PRKD3) [%] | %Inh (PRKG1) [%] | %Inh (PRKG2) [%] | %Inh (PRKR) [%] | %Inh (PRKX) [%] | %Inh (PRP4) [%]
CCCCCc1nc2c(N)ncnc2n1CCCCC [SKF-97255] | 0 | 0 | 0 | 19 | 18 | 27 | 25 | 18 | 0 | 7 | 8 | 0 | 0 | 0 | 0 | 0 | 0 | 0 | 0 | 3
CC(C)(C)n1cnc2c(N)ncnc21 [SKF-97359] | 0 | 0 | 0 | 0 | 0 | 0 | 0 | 1 | 0 | 0 | 0 | 0 | 0 | 13 | 0 | 12 | 0 | 0 | 0 | 17
Fc1ccc(-c2ncn(CCCN3CCOCC3)c2-c2cccnc2)cc1 [SB-211743] | 0 | 0 | 13 | 0 | 0 | 15 | 0 | 6 | 0 | 0 | 23 | 0 | 0 | 6 | 0 | 35 | 0 | 0 | 0 | 0
NCC(NC(=O)c1cc(-c2cn[nH]c2)c(-c2ccnc3[nH]ccc23)s1)c1ccccc1.O=C(O)C(F)(F)F.O=C(O)C(F)(F)F (stereo not drawn) [GSK1325775] | 0 | 52 | 66 | 14 | 5 | 14 | 29 | 99.8 | 98.7 | 95.1 | 25 | 90.3 | 0 | 45 | 55 | 84 | 93.6 | 27 | 97.8 | 72
Cc1cccc(-c2nc(-c3ccc(S(C)(=O)=O)cc3)sc2-c2ccncc2)c1 | 20 | 17 | 0 | 0 | 8 | 6 | 10 | 24 | 7 | 10 | 0 | 9 | 0 | 0 | 0 | 0 | 0 | 2 | 1 | 6
O=C(NCCNc1ccnc(Nc2ccc(F)cc2)n1)Nc1ccccc1F [GSK1379880] | 9 | 0 | 0 | 100 | 0 | 0 | 0 | 0 | 0 | 0 | 25 | 0 | 0 | 0 | 0 | 0 | 0 | 0 | 9 | 21
O=C1NC(=O)C(N2CCc3ccccc32)=C1c1cccc(Cl)c1 [SB-408010] | 20 | 0 | 3 | 27 | 0 | 4 | 25 | 0 | 19 | 13 | 1 | 29 | 4 | 6 | 3 | 0 | 0 | 0 | 0 | 8
N#Cc1ccc(-c2cc(-c3c[nH]nc3-c3ccccn3)ccn2)cc1 [GW693028] | 1 | 0 | 0 | 0 | 0 | 0 | 0 | 0 | 16 | 18 | 0 | 15 | 63 | 40 | 0 | 0 | 0 | 0 | 2 | 41
Cn1ccc2ncnc(Oc3ccc(NC(=O)Nc4ccncc4)c(Cl)c3)c21 | 2 | 0 | 0 | 0 | 8 | 0 | 0 | 6 | 0 | 16 | 0 | 0 | 14 | 0 | 0 | 3 | 0 | 0 | 0 | 14
c1ccc(-c2n[nH]cc2-c2ccnc3ccccc23)nc1 [GW271431] | 3 | 12 | 0 | 0 | 0 | 0 | 0 | 4 | 3 | 9 | 0 | 0 | 1 | 14 | 38 | 0 | 8 | 0 | 0 | 5
Fc1ccc(-c2ncn(CCCN3CCOCC3)c2-c2ccccn2)cc1 [SB-211742] | 0 | 0 | 9 | 12 | 0 | 0 | 0 | 28 | 0 | 0 | 100 | 0 | 0 | 31 | 0 | 0 | 1 | 12 | 0 | 44
Nc1nccc(-c2c(-c3ccc(F)cc3)ncn2C2CCN(CC(F)(F)F)CC2)n1 [SB-236560] | 20 | 0 | 0 | 0 | 0 | 0 | 17 | 0 | 19 | 0 | 14 | 12 | 0 | 0 | 0 | 0 | 27 | 0 | 0 | 7
CC(=O)Nc1ccc(COc2ccc(Nc3ccnc4cc(-c5ccccn5)ccc34)cc2)cc1.Cl [GW440148] | 0 | 32 | 0 | 0 | 0 | 0 | 0 | 0 | 0 | 0 | 15 | 0 | 18 | 14 | 0 | 0 | 8 | 27 | 12 | 27
Cc1nnc(-c2ccc3ncc(-c4ccc(S(C)=O)cc4)n3c2)o1 (stereo not drawn) | 3 | 0 | 0 | 0 | 11 | 12 | 0 | 14 | 0 | 0 | 0 | 0 | 0 | 13 | 0 | 0 | 0 | 0 | 19 | 2
O=C(NOCC1CC1)c1ccc(F)c(F)c1Nc1ccc(I)cc1Cl | 0 | 0 | 0 | 0 | 8 | 0 | 0 | 3 | 28 | 0 | 0 | 0 | 8 | 0 | 0 | 0 | 0 | 0 | 0 | 0
COc1cc2c(cc1OC[C@@H](O)CO)ncc1c3ccc(C#N)cc3[nH]c21 | 0 | 0 | 33 | 0 | 0 | 0 | 9 | 5 | 62 | 0 | 0 | 0 | 0 | 0 | 0 | 0 | 0 | 0 | 0 | 9
Cc1cccc(-c2nc(Nc3ccc4ncsc4c3)c3ccccc3n2)n1 [GW867588] | 9 | 14 | 0 | 12 | 19 | 16 | 14 | 7 | 27 | 0 | 14 | 5 | 98.7 | 99.8 | 66 | 0 | 0 | 17 | 0 | 0
CN1c2ccc(CNc3ccc(F)cc3)cc2-c2c(cnn2C)S1(=O)=O | 0 | 0 | 0 | 11 | 15 | 11 | 0 | 0 | 5 | 0 | 0 | 12 | 17 | 0 | 0 | 0 | 0 | 0 | 0 | 11
O=C(Nc1n[nH]c2cc(-c3cccc(F)c3)ccc12)C1CC1 [SB-735464] | 1 | 7 | 17 | 0 | 37 | 13 | 4 | 0 | 34 | 8 | 0 | 5 | 0 | 0 | 1 | 16 | 0 | 0 | 0 | 7
C[C@@H](Oc1cc(-n2cnc3ccc(NC(=O)NC(C)(C)C)cc32)sc1C(N)=O)c1ccccc1Cl [GSK346294] | 5 | 0 | 0 | 99.9 | 96 | 87 | 0 | 5 | 19 | 21 | 0 | 15 | 2 | 14 | 24 | 3 | 15 | 0 | 21 | 43
Cc1c2ccc(N(C)c3ccnc(Nc4cccc(S(N)(=O)=O)c4)n3)cc2nn1Cc1ccccc1.Cl.Cl [GW787226] | 0 | 0 | 0 | 0 | 0 | 15 | 50 | 0 | 0 | 0 | 0 | 0 | 0 | 0 | 0 | 0 | 0 | 0 | 0 | 0
